Assay outcomes (PubChem BioAssay)
PNC assembly inh: blocks assembly of the perinucleolar compartment. PC3M PTB-GFP, PNC prevalence imaging, 16 h; stronger effect = lower value. activity change (PNC), negative = inhibition, % at 10 µM. 3.1% of 140,000 active. AID 2417;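 active = readout at or below -70, meaning at least 70% loss of cells showing the perinucleolar compartment, a nuclear body marking cancer cells; inconclusive = readout between -30 and a set limit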;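 note: plate controls were DMSO wells for no effect and camptothecin positive control wells for full effect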
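PC3M cells stably expressing PTB-GFP, 750–1000 cells/well, treated 16 h at 37 °C with compound (23 nl of library stock), in duplicate. After paraformaldehyde fixation and Hoechst stain, imaged at 20x; PNC prevalence scored by image analysis.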
ALDH1A1 block: blocks purified human ALDH1A1 activity; Purified ALDH1A1, NADH fluorescence, propionaldehyde substrate; Potency, µM (titrated, usually from 75.3 µM), inactives show at the highest dose activity, negative = inhibition, usual class: inhibitors; 7.3% of 220,000 active; active = well fitted inhibition curve with a large enough effect, not every such curve was filed as active; inconclusive = small, poorly fitted or top-dose-only effect, or another doubt; inactive = no such curve, though single readings can be large or run the other way;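 note: potency is the fitted concentration of half-maximal effect; plate controls were no enzyme wells and a reference inhibitor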
Target sequence (P00352 whole entry, looked up): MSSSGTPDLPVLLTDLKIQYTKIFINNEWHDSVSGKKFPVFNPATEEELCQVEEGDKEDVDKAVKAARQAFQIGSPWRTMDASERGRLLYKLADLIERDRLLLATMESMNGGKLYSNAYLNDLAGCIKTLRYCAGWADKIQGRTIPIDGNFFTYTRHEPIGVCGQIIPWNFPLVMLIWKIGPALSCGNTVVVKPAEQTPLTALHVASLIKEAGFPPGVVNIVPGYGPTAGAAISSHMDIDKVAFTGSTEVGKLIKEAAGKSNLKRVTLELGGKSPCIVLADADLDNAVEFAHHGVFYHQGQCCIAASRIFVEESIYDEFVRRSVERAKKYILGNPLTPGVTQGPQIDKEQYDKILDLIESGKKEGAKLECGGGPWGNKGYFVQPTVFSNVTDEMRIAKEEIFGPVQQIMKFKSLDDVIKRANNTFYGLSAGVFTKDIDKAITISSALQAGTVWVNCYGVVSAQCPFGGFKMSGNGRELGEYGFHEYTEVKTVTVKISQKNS
CBFb RUNX1 block: inhibitors of human CBF-beta and RUNX1 interaction; 230,000 tested, under 10 active; AlphaScreen CBFb-His/RUNX1-biotin binding, biochemical; Potency, µM (top dose mostly 59.8 µM), for inactives: top-dose activity, negative = inhibition, most hits filed as inhibitors; note: % of control where 0% means no effect
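His-tagged CBF-beta and biotinylated RUNX1 (30 nM each) were premixed 20 min at room temperature, exposed to compound for 15 min, then given nickel-chelate and streptavidin AlphaScreen beads (50 ng each). After 90 min, AlphaScreen signal was read.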
HTT ATP protect: Huntington cell model cytoprotection by ATP luminescence | 0.14% of 230,000 active | Potency, µM (highest dose often 56.4 µM), for inactives: cytoprotection (ATP increase), most hits filed as activators | PC12 HTT-Q103 induced, cytoprotection, ATP luminescence, 40 h; note: potency is the fitted concentration of half-maximal effect; % of control where 0% means no effect; nearly all actives have a fitted effect of over 45% in size
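Rat PC12, Q103 Htt exon1-GFP fusion, ecdysone promoter; tebufenozide inducer 100 nM final; compound titration; qHTS, 1500 cells/well; ATPlite luminescent read.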
HTT aggregate: mutant huntingtin aggregation inhibition; Potency, µM (doses to about 46.1 µM), for the others: at the highest dose activity change, negative = inhibition, hits mostly inhibitors; AID 1688; 1.1% of 220,000 active; PC12 HttQ103-GFP aggregates, Acumen cytometry, 40 h; note: potency is the fitted concentration of half-maximal effect; % is set by controls: 0 for no effect and ±100 for the full control effect; nearly all actives have a fitted effect of over 60% in size
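Aggregate formation scored by laser-scanning cytometer (488 excitation, 500–530 emission) in lysed PC12 cells expressing Q103-GFP after 100 nM tebufenozide induction; library tested in dose series, with ATPLite reagent added in the multiplex.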
HPGD block: inhibitors of human 15-hydroxyprostaglandin dehydrogenase (HPGD). 4.3% of 150,000 active. purified HPGD, NADH fluorescence kinetic, PGE2 substrate. Potency, µM, without a hit: at the top dose activity change, negative = inhibition, usual class: inhibitors. P15428; active = well fitted inhibition curve with a large enough effect, not every such curve was filed as active; inconclusive = small, poorly fitted or top-dose-only effect, or another doubt; inactive = no such curve, though single readings can be large or run the other way; note: potency is the fitted concentration of half-maximal effect; % is set by controls: 0 for no effect and ±100 for the full control effect
Target sequence (P15428 whole entry, looked up): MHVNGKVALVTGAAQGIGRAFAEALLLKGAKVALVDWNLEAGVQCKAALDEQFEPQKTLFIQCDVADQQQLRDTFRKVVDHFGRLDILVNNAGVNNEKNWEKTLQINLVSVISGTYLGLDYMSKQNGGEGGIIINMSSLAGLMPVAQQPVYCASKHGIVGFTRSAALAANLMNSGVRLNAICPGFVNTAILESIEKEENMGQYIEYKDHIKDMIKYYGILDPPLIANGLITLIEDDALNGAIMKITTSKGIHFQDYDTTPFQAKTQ
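20 nM HPGD preincubated 15 min at room temperature with compound in 50 mM Tris-HCl pH 8, 0.01% Tween 20. Started with 1 mM NAD+ and 30 uM prostaglandin E2; NADH fluorescence (360/450 nm) read 5 times over 30-s intervals, last minus first.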
* hit, by the source's call; u = inconclusive; x = no result shown; ! = a repeat was not active; [ ] = another dose, or the depositor's remark. Only some compounds are listed: those with a hit (about 11% of all), similar ones and a draw of the others. Unless noted, calls come from the whole dose curve; as a rule, active = well fitted curve in the direction sought with a large enough effect; inconclusive = small, poorly fitted or top-dose-only effect, or another doubt; inactive = no such curve, though single readings can be large; an effect the other way counts as inactive or inconclusive.

SMILES | PNC assembly inh | ALDH1A1 block | CBFb RUNX1 block | HTT ATP protect | HTT aggregate | HPGD block
Cc1ccnc(NC(=O)c2cc(-n3cnnc3)ccc2Cl)c1 | -100* | -1% | -2% | 30%[10 µM] | -7% | -9%
O=C(CCS(=O)(=O)c1cccc2nonc12)NCc1ccc(Cl)cc1 | x | 8.9µM* | 5% | -39% | -3% | x
COc1ccc(C(=O)COC(=O)C(CCCCN2C(=O)C3C4C=CC(C4)C3C2=O)N2C(=O)C3C4C=CC(C4)C3C2=O)cc1 (centres undefined) | 5 | 10µM* | -3% | 13%[10 µM] | -3% | -2%
Cc1ccc2[nH]c(=O)c(C(c3nnnn3Cc3ccccc3)N3CCc4ccccc43)cc2c1 (centres undefined) | u | u | 0% | -11%[10 µM] | 3% | u
C=CCOc1nc2c(c(=O)n(C)c(=O)n2C)n1Cc1ccccc1 | x | x | 3% | 6%[10 µM] | -8%[9.22 µM] | x
c1ccc(N2CCN(Cc3nnnn3C3CCCCC3)CC2)cc1 | 4 | 28µM* | 2% | -11%[10 µM] | 10% | -7%
O=C(CN1CCN(c2ccccn2)CC1)Nc1cccc(C(F)(F)F)c1 | 26 | 9.5µM* | 2% | 8%[10 µM] | 2% | 5%
Cc1nc2c(nnn2Cc2ccccc2)c(=O)[nH]1 | x | -1% | -5% | 13% | 20% | x
Cc1ccc(S(=O)(=O)N[C@H](C(=O)N2CCC3(O)CCCCC3C2)c2ccccc2)cc1 (some centres undefined) | -25 | u | 1% | -25% | -7% | 3%
CCOC(=O)N/N=C1/C[C@@H](O)[C@@H](O)[C@@H]2[C@@H]3C(=O)N(C4CCCCC4)C(=O)[C@H]3CC[C@@H]12 | x | 12%[13.5 µM] | 10%[13.1 µM] | -9%[10 µM] | x | x
CC(C)NC[C@@H](O)COc1ccccc1-n1cccc1 | x | -2% | 6%[21.7 µM] | -11% | x | 1%
COCCCN(CCCN)Cc1ccco1 | -17 | 8% | 2% | -4%[10 µM] | 0% | -10%
Clc1cccc(N/N=C/c2ccc(N3CCOCC3)cc2)c1 | 19 | u | -2% | -20% | 15% | u
CCCCCCCCCCCCCCCCOC[C@@H](COCC(F)(F)F)OP(=O)(O)OCO | x | x | x | 8%[1.9 µM] | x | x
COc1cccc(CC(=O)n2nc(N)c3cc4ccc(OC)cc4nc32)c1 | -6 | 1% | -1% | u | -10% | -16%
COc1cc(/C=N/Nc2snc(SC)c2C#N)ccc1O | -13 | 1% | 3% | -40% | -7% | u
CC/C(=N/Nc1cccc(C)c1)c1cnnc(SC)n1 | 19 | 9.5µM* | 12% | x | -10% | -6%
CCC(=O)NC(/C=C/c1ccccc1)c1cc([N+](=O)[O-])c2cccnc2c1O (centres undefined) | u | 0% | -15% | -46%[10 µM] | u | -27%
CC(C)c1ccc(/C=C/C(=O)N2CCCCCC2)cc1 | u | u | 10% | x | 15% | 14µM*
Cc1ccc(C)c(S(=O)(=O)N/N=C2/CCCc3ccccc32)c1 | 0 | u | -1% | u | 1%[9.22 µM] | -15%
CN(C)/N=C/C=C1\CCC/C(=C/c2cccs2)C1=O | x | 25µM* | -6% | 3%[10 µM] | -13%[9.22 µM] | x
CCOc1cc(/C=C2\N=C(SCC)SC2=O)cc([N+](=O)[O-])c1OC(C)=O | u | 32µM* | u | -3% | -20% | 13µM*
COc1cc2c(cc1OC)C1=C(C#N)CCC(=NC(=O)c3ccc(Cl)cc3)N1CC2 | 58 | -11% | -1% | -8% | 14% | 14µM*
O=C(CSc1nncs1)N1c2ccccc2Sc2ccccc21 | -18 | 10µM* | -5% | -7%[1.9 µM] | -18% | -8%
CCC(=O)N1CCN(c2ccc(NC(=S)NC(=O)c3ccc(OC)c([N+](=O)[O-])c3)cc2)CC1 | x | 11µM* | -14% | 2%[10 µM] | 20%[9.22 µM] | x
SMILES | PNC assembly inh | ALDH1A1 block | CBFb RUNX1 block | HTT ATP protect | HTT aggregate | HPGD block
C[C@]12CCC(=O)C=C1CC[C@@H]1C2[C@@H](O)C[C@@]2(C)[C@H]1CC[C@]2(O)C(=O)CO (some centres undefined) | x | 3% | 11%[21.7 µM] | -27%[1.9 µM] | x | 2%
Cc1ccccc1-n1nc(C(=O)c2cccs2)cc(-c2nc3ccccc3[nH]2)c1=N | -100* | 3% | u | -17%[10 µM] | 2% | -10%
Cc1ccc(C2C(C#N)=C(N)SC(N)=C2C#N)o1 | 18 | u | u | -13% | u | u
CCN(CC)C(=O)CSc1nc2c(sc(=S)n2Cc2ccco2)c(=O)n1-c1ccccc1 | 18 | 6.3µM* | -23% | -17% | -1% | -9%
Cc1ccc2cc(C(c3nnnn3Cc3ccccc3)N3CCc4ccccc43)c(=O)[nH]c2c1 (centres undefined) | 1 | 18µM* | -10% | -21% | u | -4%
Cc1c(C(=O)N2CCOCC2)[nH]c2c1C(=O)CC(c1ccccc1Cl)C2 (centres undefined) | -84* | u | -2% | -21% | u | -17%
COc1ccc(C(C)=O)cc1CN1C(=O)NC2(CCCCCCC2)C1=O | x | 6.3µM* | -3% | -46% | -7% | x
CC1=NN(c2ccccc2)C(=O)C1 | 14 | 10µM* | u | 9% | 18% | 5%
O=C(CNS(=O)(=O)c1ccc(Cl)cc1)OCC(=O)N1CCCc2ccccc21 | u | 11% | 3% | 12%[10 µM] | -8% | x
CCCCOC(=O)CNc1n[nH]c(=S)[nH]c1=O | u | u | 2% | -6% | -6% | 25µM*
Oc1ccccc1N1CCN(C(=S)NCCc2ccccc2)CC1 | -9 | -10% | -7% | -8%[10 µM] | -2% | -3%
Cc1nc2c3cc(F)ccc3n(Cc3ccc(F)cc3)c2s1 | 80 | -10% | -12% | -12%[10 µM] | -18% | -16%
Cc1ccnc(N=Cc2nc(-c3ccccc3Br)oc2O)c1 | x | 4µM* | u | -60% | -14% | x
Cc1ccc(C(=O)Nc2nncs2)cc1S(=O)(=O)N1CCOCC1 | -7 | u | 11% | -22%[10 µM] | -7% | -16%
CCOc1cc(/C=C2\N=C(SC)SC2=O)cc([N+](=O)[O-])c1OC(C)=O | 26 | 28µM* | -17% | -19% | 0% | 16µM*
Cc1cccc(N=N/C(=C\O)C(=O)c2ccc(Br)cc2)c1 | x | u | u | 30%[10 µM] | u | x
O=C(O)/C=C/C(=O)NNc1ncnc2ccccc12 | x | x | 13% | -5%[10 µM] | -17%[9.22 µM] | x
COc1ccc(CNc2ncnc3ccc(-c4c(C)noc4C)cc23)cc1 | x | x | -3% | x | x | x
Cc1nnc(SCC(=O)NC23CC4CC(CC(C4)C2)C3)s1 | x | u | 6% | -14% | -14%[9.22 µM] | x
Cc1cccc(C)c1NC(=S)NC(C)CCc1ccccc1 (centres undefined) | -82* | 5% | -6% | 8%[10 µM] | -23% | -5%
OCCNc1ncnc2ccc(Br)cc12 | 21 | 1% | 6% | -3% | 9% | x
Cn1c(=O)[nH]c(=O)c2c1nc(N1CCOCC1)n2CCCSc1ncccn1 | -114* | 1% | -15% | -37% | 30% | -10%
COC(=O)c1ccccc1C(=O)c1ccc2c(c1)NC(=O)CO2 | x | -6% | 2% | -8% | 8% | x
